Screening data (PubChem BioAssay)
Shown are actives, neighbours in structure and some others; about 2% of the full set was active somewhere.
TLR9-MyD88 block – inhibitors of TLR9-MyD88 association in cells, primary screen, cell-based, CHO, BLA complementation, fluorescence; Toll-like receptor 9 (Homo sapiens) + Myeloid differentiation primary response protein …; CCF4 FRET ratio; actives 0.21% (n = 340,000); inhibition, % at 4.98 µM;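 active means inhibition above the mean over all tested compounds plus 3 SD, cut at about 21% in these data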;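 further: 0% = DMSO only wells and 100% = clavulanate BLA inhibitor control wells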
Granule exo inh – LAMP-1 surface exposure blockers, TALL-104 cells – cell-based, flow cytometry, MLPCN library, primary screen | TALL-104 LAMP-1 surface exposure; cells stimulated with thapsigargin and PMA | inhibition, % at 10 µM | actives 0.66% (n = 360,000) | AID 651702, 2012;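 active means inhibition above about 55%, limit read from the data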
ABHD5-PLIN5 inh – ABHD5-PLIN5 interaction inhibitors, primary screen, cell lysate, split luciferase complementation, luminescence; Perilipin-5 (Homo sapiens) + 1-acylglycerol-3-phosphate O-acyltransferase ABHD5 (Homo …; Split G. princeps luciferase complementation, 4 h; inhibition, % at 4 µM; actives 0.78% (n = 360,000);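 active means inhibition above the mean inhibition across every tested compound plus 3 SD, cut at about 22% in these data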;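 further: 0% = DMSO only wells and the 100% control is not disclosed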
NOD2-RIPK2 inh – NOD2-RIPK2 binding disruptors in cells, primary screen, fluorescence, CHO cells, BLA complementation | CCF4 ratio | inhibition, % at 4.98 µM | Receptor-interacting serine/threonine-protein kinase 2 (Homo sapiens), O43353 | actives 0.38% (n = 360,000); in the data active means inhibition above about 21%;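 further: 0% = vehicle only and 100% = reference blocker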
B2AR ag – beta2AR agonists driving receptor internalization, primary screen, cell-based, FAP fluorogen, flow cytometry; Beta-2 adrenergic receptor (Homo sapiens), P07550; Am2.2-beta2AR cells; response, % (no concentration beside the values); actives 0.43% (n = 340,000); AID 504454, 2011;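 active means response above a set limit, near 3 SD of response in nonfluorescent compounds, cut at about 42% in these data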
TLR4 MyD88 comp – inhibitors of TLR4-MyD88 association in cells, primary screen, cell-based, HeLa CL3-4, BLA complementation, FRET ratio | Toll-like receptor 4 (Homo sapiens) + Myeloid differentiation primary response protein … | HeLa CL3-4 TLR4/MyD88 BLA complementation | inhibition, % at 8.4 µM | actives 0.18% (n = 200,000) | AID 861, 2007; in the data active means inhibition above about 25%;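 further: 0% = vehicle and 100% = reference inhibitor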
Exocytosis CP01 – inhibitors of lytic granule exocytosis, confirmation, TALL-104 cells, flow cytometry, Cherry Pick01 | shares compounds with Granule exo inh | LAMP-1 externalization; stimulated with PMA plus thapsigargin | inhibition, % at 10 µM | actives 11% (n = 1,500) | AID 651954, 2012; in the data active means inhibition above about 60%;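 further: 0% = stimulated vehicle wells and 100% = unstimulated wells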
Active calls of the source: *; nt = not tested or not shown.

SMILES	TLR9-MyD88 block	Granule exo inh	ABHD5-PLIN5 inh	NOD2-RIPK2 inh	B2AR ag	TLR4 MyD88 comp	Exocytosis CP01
COc1ccc(CN2CCN(CCCCOc3ccc(Cl)cc3)CC2)c(OC)c1OC	5	76*	5	-3	2	-11	-10
COc1ccc(/C=C/c2onc(C)c2S(=O)(=O)N2CCC(C(=O)N3CCC(C)CC3)CC2)cc1	-10	76*	5	-6	-11	nt	-14
Cc1noc(C)c1S(=O)(=O)N(CC(=O)NC1CCC(C)CC1)c1ccc(C(C)C)cc1 (configuration not stated)	-8	72*	-4	-5	0	nt	-4
COC(=O)c1ccc(Cn2nnc3c(=O)[nH]c(C4CCCN(S(=O)(=O)c5ccccc5Cl)C4)nc32)cc1 (configuration not stated)	7	57*	2	-11	25	nt	-8
CC1(C)CC(=O)C(CC(=O)c2ccccc2)=C(NN=C(N)N)C1	-9	1	-1	1	nt	nt	nt
Clc1cccc(CN2CCc3c([nH]c4ccccc34)C2)c1	12	58*	4	7	21	nt	-14
Clc1ccc(CN2CCc3c([nH]c4ccccc34)C2)cc1Cl	-2	58*	13	-2	19	nt	-4
O=C(C(=O)N1CCN(c2ccncc2)CC1)c1cccc(Br)c1	nt	6	-8	5	nt	nt	nt
O=C(OCc1nc2ccccc2s1)c1ccco1	7	75*	0	9	1	6	-4
CNC[C@@H]1OCc2cnnn2CCCC(=O)N([C@H](C)CO)C[C@H]1C	1	-3	3	8	nt	nt	nt
O=c1cc(-c2ccccc2)[nH]n1-c1ccccc1	-4	0	-9	-6	-4	nt	nt
CCCCN1C(=O)C(CC(=O)NCCc2ccccn2)CC(C(=O)N2CCOCC2)=C1C (configuration not stated)	5	3	-6	4	nt	nt	nt
COCCOC(=O)N1CCCCC1c1cc(C(=O)NCc2ccc(Cl)c(Cl)c2)no1 (configuration not stated)	nt	3	-1	15	nt	nt	nt
COc1ccc(F)cc1-c1cc(NC(C)=O)c2ncc(-c3cccc(C(F)(F)F)c3)n2c1	nt	58*	0	-13	nt	nt	43
Cc1cc(N2CCN(C(c3ccnc4ccccc34)c3nnnn3-c3c(C)cccc3C)CC2)c2ccccc2n1 (configuration not stated)	nt	0	15	-4	nt	nt	nt
COc1ccc(C(CNC(=O)Cc2ccc(-c3ccccc3)cc2)N(C)C)cc1 (configuration not stated)	4	62*	5	-1	0	nt	-14
CCOC(=O)C1=CCC(c2ccc(CC)cc2)N(S(=O)(=O)c2ccc(C)cc2)C1 (configuration not stated)	nt	-1	-4	-17	nt	nt	nt
CN1CCN(CC(O)COC(c2ccc(Cl)cc2)c2ccc(Cl)cc2)CC1 (configuration not stated)	6	57*	16	-21	18	nt	17
C#CCOCCOCCOCCNc1nc(N2CCOCC2)nc(N2CCN(C(=O)CCCCCCCCCCNC(=O)[C@@H](CCC(=O)O)n3cc(CCCCCN)nn3)CC2)n1	0	-1	7	-6	-2	nt	nt
COC(=O)c1ccc(CNC(=O)CC[C@H]2O[C@@H](n3cc(C)c(=O)[nH]c3=O)C[C@@H]2O)cc1	nt	-3	1	-2	nt	nt	nt
CC1(C(=O)NS(=O)(=O)c2ccc(Cl)cc2)CCN1C(=O)CC1CC1 (configuration not stated)	nt	0	0	1	nt	nt	nt
COc1ccc(OC)c(-c2csc(NC(=O)Cc3ccc(OC)c(OC)c3)n2)c1	-3	64*	2	2	12	nt	-4
O=C1C(=O)N(C/C=C/c2ccccc2)c2ccccc21	4	62*	8	19	15	nt	-2
O=C(C(=O)N1CCC(Cc2ccccc2)CC1)c1ccccc1Br	nt	6	-8	-6	nt	nt	nt
